Laboratory results published in PubChem BioAssay (NCATS).
Inconclusive results are not listed. Entries that show only a call come without a potency. Active and inactive are the calls of the source. Calls follow the shape of the dose curve; as a rule, active = well fitted curve in the direction sought with a large enough effect; inconclusive = small, poorly fitted or top-dose-only effect, or another doubt; inactive = no such curve, though single readings can be large; an effect the other way counts as inactive or inconclusive.

Legend:
[1] = target: N-terminal Xaa-Pro-Lys N-methyltransferase 1 (Homo sapiens) (UniProt Q9BV86); test: qHTS Assay for Inhibitors of N-terminal methyltransferase 1 (NTMT1): LOPAC validation of the NTMT1 SAHH-coupled ThioGlo3 Assay (AID 1347143); also: nearly all actives have a fitted effect of over 70% in size; also: potency is read from the fitted curve at half-maximal effect
Outline: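 Fluorescence read-out (excitation 340nm, emission 450nm) of SAH-derived thiol, measured via SAHH coupling and ThioGlo3, taken immediately and after a 30 min room-temperature reaction, then normalized to the background read. Enzyme: NTMT1 at 125nM; cofactor SAM 100uM in the added reagent.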

[2] = system: Zika virus NS2B-NS3 protease (unlinked); test: Optimization of GU AMC qHTS for Zika virus inhibitors: Unlinked NS2B-NS3 protease assay (AID 1347151); also: nearly all actives have a fitted effect of over 80% in size; also: potency is read from the fitted curve at half-maximal effect
Outline: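 Noncovalent NS2B hydrophilic domain–NS3 protease complex (25 nM final) in 10 mM Tris-HCl pH 8.0, 0.01% Tween 20; AMC substrate, room temperature 15 min (~20% conversion); fluorescence change normalized, 4-parameter Hill fit.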

[3] = target: Furin (Homo sapiens) (UniProt P09958); test: Furin counterscreen qHTS for Zika virus inhibitors (AID 1347149);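 also: purified recombinant full-length human furin enzyme at 5 nM; fluorescence gain from furin cutting a BOC-RVRR-AMC peptide substrate over 15 min; top concentration of the series differs between compounds; nearly all actives have a fitted effect of over 70% in size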
Outline: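 Fluorogenic cleavage of BOC-RVRR-AMC (2 microM final, Km ~15 µM) was monitored (ex 340, em 450 nm) at 37C after 15 min RT preincubation of 5 nM furin with compounds in HEPES pH 7.0 buffer with CaCl2 and Triton X-100. Percent inhibition was fitted to a 4-parameter Hill curve.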

[4] = system: Zika virus NS2B-NS3 protease (linked construct); test: Confirmatory screen NINDS AMC qHTS for Zika virus inhibitors (AID 1347152);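 also: AMC fluorescence gain from cleaved Bz-Nle-KRR-AMC substrate over 15 min; top concentration of the series differs between compounds; nearly all actives have a fitted effect of over 70% in size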
Outline: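 Linked NS2B-NS3 protease, 1 nM, in 10 mM Tris-HCl pH 8.0, 0.01% Tween 20; compounds preincubated 15 min at room temperature. Nle-KRR-AMC 10 microM (Km 18.3 µM); 15-min fluorescence change (340/450 nm) fitted to 4-parameter Hill.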

[5] = system: Zika virus NS2B-NS3 protease (unlinked complex); test: Confirmatory screen GU AMC qHTS for Zika virus inhibitors (AID 1347153); also: nearly all actives have a fitted effect of over 70% in size
Outline: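 Unlinked NS2B-NS3 complex (25 nM) in 10 mM Tris-HCl pH 8.0, 0.01% Tween 20 preincubated 15 min with compound, then 10 microM Bz-Nle-KRR-AMC (Km 18.3 µM). Fluorescence change over 15 min, normalized, Hill-fitted.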

Chain of N-terminal Xaa-Pro-Lys N-methyltransferase 1 (Homo sapiens) (Q9BV86 whole entry, looked up): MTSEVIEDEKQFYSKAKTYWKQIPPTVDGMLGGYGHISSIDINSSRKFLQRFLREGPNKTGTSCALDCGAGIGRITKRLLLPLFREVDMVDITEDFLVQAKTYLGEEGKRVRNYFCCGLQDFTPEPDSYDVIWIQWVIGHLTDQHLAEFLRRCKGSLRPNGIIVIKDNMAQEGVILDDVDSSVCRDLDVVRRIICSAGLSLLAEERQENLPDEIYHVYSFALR
Chain of Furin (Homo sapiens) (P09958 whole entry, looked up): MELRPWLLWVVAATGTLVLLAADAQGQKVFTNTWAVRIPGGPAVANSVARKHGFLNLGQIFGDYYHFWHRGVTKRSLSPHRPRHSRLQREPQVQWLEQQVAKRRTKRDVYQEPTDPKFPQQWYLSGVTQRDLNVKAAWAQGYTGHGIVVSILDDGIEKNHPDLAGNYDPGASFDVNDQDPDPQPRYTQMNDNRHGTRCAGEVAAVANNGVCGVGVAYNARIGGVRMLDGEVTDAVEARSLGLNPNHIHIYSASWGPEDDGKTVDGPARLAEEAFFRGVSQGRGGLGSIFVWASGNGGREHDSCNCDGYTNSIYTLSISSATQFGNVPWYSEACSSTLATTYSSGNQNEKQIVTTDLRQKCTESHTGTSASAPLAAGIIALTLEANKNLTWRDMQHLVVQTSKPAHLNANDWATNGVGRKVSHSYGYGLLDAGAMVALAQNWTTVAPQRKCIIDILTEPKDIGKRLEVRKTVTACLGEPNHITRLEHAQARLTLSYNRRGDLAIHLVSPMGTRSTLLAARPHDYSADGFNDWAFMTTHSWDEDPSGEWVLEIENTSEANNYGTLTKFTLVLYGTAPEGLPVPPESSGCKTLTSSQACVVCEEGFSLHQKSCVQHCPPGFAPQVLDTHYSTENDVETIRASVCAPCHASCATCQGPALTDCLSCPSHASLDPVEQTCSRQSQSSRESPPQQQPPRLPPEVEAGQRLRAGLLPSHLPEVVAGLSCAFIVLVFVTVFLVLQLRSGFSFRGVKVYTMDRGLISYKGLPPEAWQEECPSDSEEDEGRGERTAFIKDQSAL

For `NCCCCCC(=O)O`, the Potency [1] was “inactive” and the Potency [2] was “inactive”.

For `CN1CCN2c3ccccc3Cc3ccccc3C2C1` (stereo not drawn), the Potency [2] was “inactive”.

For `O=C(c1ccc(F)cc1)C1CCN(CCn2c(=O)[nH]c3ccccc3c2=O)CC1`, the Potency [3] was “inactive”, the Potency [4] was “inactive” and the Potency [5] was “inactive”.

With `COc1ccc2c(c1)c(CC(=O)O)c(C)n2C(=O)c1ccc(Cl)cc1` the Potency [1] was “inactive” and the Potency [2] was “inactive”.

`CCC1(C)CC(=O)NC1=O` (stereo not drawn) was tested, and the Potency [1] was “inactive” and the Potency [2] was “inactive”.

With `CN1CCC(=C2c3ccccc3CC(=O)c3sccc32)CC1` the Potency [2] was “inactive”.

With `CCOC(=O)C(C)(C)Oc1ccc(Cl)cc1` the Potency [1] was “inactive” and the Potency [2] was “inactive”.

With `Clc1ccc2c(c1)C(N1CCNCC1)=Nc1ccccc1O2` the Potency [1] was “inactive” and the Potency [2] was “inactive”.

With `CN(C)C(=O)C(CCN1CCC(O)(c2ccc(Cl)cc2)CC1)(c1ccccc1)c1ccccc1` the Potency [1] was “inactive” and the Potency [2] was “inactive”.

`CCc1cccc2c3c([nH]c12)C(CC)(CC(=O)O)OCC3` (stereo not drawn) was tested, and the Potency [1] was “inactive” and the Potency [2] was “inactive”.

In the case of `Nc1nnc(-c2cccc(Cl)c2Cl)c(N)n1`, the Potency [1] is reported as “inactive” and the Potency [2] is reported as “inactive”.

For `CCCNCC(O)COc1ccccc1C(=O)CCc1ccccc1` (stereo not drawn), the Potency [2] was “inactive”.

With `CC(C(=O)O)c1cccc(C(=O)c2ccccc2)c1` (stereo not drawn) the Potency [1] was “inactive” and the Potency [2] was “inactive”.

With `OCCN(CCO)c1nc(N2CCCCC2)c2nc(N(CCO)CCO)nc(N3CCCCC3)c2n1` the Potency [1] was 79.4 µM (active) and the Potency [2] was 26.7 µM (active).

For `O=c1c(-c2ccc(O)cc2)coc2cc(O)cc(O)c12`, the Potency [2] was “inactive”.

`COc1ccccc1OCC(O)CN1CCN(CC(=O)Nc2c(C)cccc2C)CC1` (stereo not drawn) was tested, and the Potency [2] was “inactive”.
